This is part of a sample that, as a whole, favours compounds with a hit. Of some 79,000 tested, about 15% had one in any assay. A number with no mark means an inactive call. Calls of active or inactive are those of the source. No stated cut-off is given here; in the data, active means growth inhibition above about 70%; inactive means the rest.
Test: NCI Yeast Anticancer Drug Screen. Data for the CLN2oe strain (AID 163);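 further: 0% = growth of vehicle-only control cultures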
Conditions: S. cerevisiae CLN2oe strain, hits give high values
Description: Growth inhibition of yeast strains with defined genetic alterations is measured as a screen for potential anti-cancer activity. Selected strains with alterations in DNA damage repair or cell cycle control were exposed to compounds and growth inhibition was measured relative to vehicle treated controls. The strain used in this assay is CLN2oe

SMILES	growth inhibition (at 1.2 µM)	growth inhibition (at 3.7 µM)	growth inhibition (at 11.0 µM)	growth inhibition (at 33.0 µM)	growth inhibition (at 100.0 µM)
Oc1ccc(SCc2ccc(NCc3ccccc3)cc2)cc1	12%	13%	13%	40%	90% (active)
NC1=NNC2(C(N)=N1)c1ccccc1-c1ccccc12	9%	15%	21%	39%	97% (active)
O=[N+]([O-])c1ccc2c(c1)/C(=N/N=C1c3ccccc3Cc3ccccc31)c1cc([N+](=O)[O-])cc([N+](=O)[O-])c1-2	28%	50%	99% (active)	99% (active)	95% (active)
O=C(Oc1ccc2c(c1)CN(Cc1ccccc1)CO2)c1ccccc1	-5%	-5%	-1%	16%	42%
CCOC(=O)C(Br)C(Br)c1ccccc1Cl (stereo not given)	-2%	3%	47%	99% (active)	99% (active)
O=[N+]([O-])c1cc(S(=O)(=O)Nc2ccccc2)ccc1Nc1ccccc1	14%	-1%	94% (active)	89% (active)	76% (active)
O=C1N=C2SC=C(NC(=S)Nc3ccccc3)N2NC12c1ccccc1-c1ccccc12	12%	4%	13%	64%	76% (active)
CCCCCCC(O)CNCc1ccnc2ccc(OC)cc12 (stereo not given)	9%	12%	39%	49%	56%

Reference: PubChem BioAssay (NCI)
